Drawing on PubChem BioAssay, this text covers inhibition for 15 compounds.

A number with no mark means an inactive call. Activity calls are given as the source filed them.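 How the source made its calls, unless noted: active means mean inhibition above 46.68%, the untreated control wells mean plus 3 SD; inactive means the rest.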

The target of assay [1] is Nuclear receptor coactivator 3 (Homo sapiens) (UniProt Q9Y6Q9). The experiment in a line: NCOA3 GAL4-fusion reporter inhibition – cell-based, luminescence, quadruplicate, confirmation (AID 588792;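 active means mean inhibition over 43.08%, the solvent-only control mean plus 3 SD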;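 further: 0% = DMSO treated cells and 100% = gossypol at 36 µM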). To be noted: HEK293 GAL4-SRC3 luciferase reporter, at 3.6 µM, active compounds read high. Background: A reporter such as luciferase makes a cellular process visible.
Nuclear receptor coactivator 3 (Homo sapiens), sequence (Q9Y6Q9 whole entry, looked up, the tested form may be a part): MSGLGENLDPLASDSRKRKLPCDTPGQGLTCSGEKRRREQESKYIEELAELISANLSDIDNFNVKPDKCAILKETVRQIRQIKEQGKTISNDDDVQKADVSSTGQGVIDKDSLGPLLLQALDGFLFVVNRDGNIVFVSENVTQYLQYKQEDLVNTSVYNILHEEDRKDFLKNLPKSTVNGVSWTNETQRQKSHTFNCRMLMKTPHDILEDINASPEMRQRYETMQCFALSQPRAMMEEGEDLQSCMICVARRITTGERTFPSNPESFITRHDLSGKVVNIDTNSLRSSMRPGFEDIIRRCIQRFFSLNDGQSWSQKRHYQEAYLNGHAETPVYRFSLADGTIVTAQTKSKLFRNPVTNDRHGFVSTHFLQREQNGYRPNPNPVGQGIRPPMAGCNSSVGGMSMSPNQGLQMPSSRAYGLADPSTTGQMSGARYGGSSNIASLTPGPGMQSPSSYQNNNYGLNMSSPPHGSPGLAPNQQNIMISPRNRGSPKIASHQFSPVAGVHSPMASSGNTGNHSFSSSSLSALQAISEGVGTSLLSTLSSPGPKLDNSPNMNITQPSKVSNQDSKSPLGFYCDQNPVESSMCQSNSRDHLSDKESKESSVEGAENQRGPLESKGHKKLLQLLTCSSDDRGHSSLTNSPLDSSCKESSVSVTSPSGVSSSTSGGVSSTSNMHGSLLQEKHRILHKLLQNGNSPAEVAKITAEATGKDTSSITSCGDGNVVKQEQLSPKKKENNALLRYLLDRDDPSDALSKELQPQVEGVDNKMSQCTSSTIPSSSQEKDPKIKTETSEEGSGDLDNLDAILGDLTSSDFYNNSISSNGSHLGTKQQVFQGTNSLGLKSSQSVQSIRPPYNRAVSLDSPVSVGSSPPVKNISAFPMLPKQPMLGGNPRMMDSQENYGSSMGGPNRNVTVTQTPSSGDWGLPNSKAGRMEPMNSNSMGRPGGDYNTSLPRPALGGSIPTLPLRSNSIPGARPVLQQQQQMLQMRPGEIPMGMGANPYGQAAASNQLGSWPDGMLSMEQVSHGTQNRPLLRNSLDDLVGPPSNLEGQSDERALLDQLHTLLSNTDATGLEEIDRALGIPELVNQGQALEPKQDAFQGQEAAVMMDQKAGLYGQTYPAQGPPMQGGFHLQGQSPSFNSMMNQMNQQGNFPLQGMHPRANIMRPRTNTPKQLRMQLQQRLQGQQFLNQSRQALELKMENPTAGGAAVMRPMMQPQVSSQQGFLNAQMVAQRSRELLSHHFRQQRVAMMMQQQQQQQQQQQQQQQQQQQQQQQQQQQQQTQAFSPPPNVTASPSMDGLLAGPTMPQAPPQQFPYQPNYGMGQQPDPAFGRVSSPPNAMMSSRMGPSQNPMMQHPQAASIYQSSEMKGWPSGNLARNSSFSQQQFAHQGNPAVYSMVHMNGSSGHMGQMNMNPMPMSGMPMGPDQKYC
Assay [2] deals with transactivating tegument protein VP16 (Human herpesvirus 1), Gal4-VP16 luciferase reporter. The experiment in a line: repression of VP16-driven luciferase reporter – cell-based, luminescence, high throughput, counter-screen for SRC3 inhibitor project (AID 588794; in the data active means inhibition above about 30%). To be noted: mammalian cells, at 3.6 µM, active compounds read high.
For assay [3], the target named is Nuclear receptor coactivator 1 (Homo sapiens) (UniProt Q15788). Briefly: NCOA1 GAL4-fusion reporter inhibition – cell-based, luminescence, quadruplicate, confirmation (AID 588820).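 Further: 0% = DMSO wells and 100% = gossypol 36 µM treated wells.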 The note with it: HEK293 GAL4-SRC1 luciferase reporter, at 3.6 µM, active compounds read high.
Nuclear receptor coactivator 1 (Homo sapiens), sequence (Q15788 whole entry, looked up, the tested form may be a part): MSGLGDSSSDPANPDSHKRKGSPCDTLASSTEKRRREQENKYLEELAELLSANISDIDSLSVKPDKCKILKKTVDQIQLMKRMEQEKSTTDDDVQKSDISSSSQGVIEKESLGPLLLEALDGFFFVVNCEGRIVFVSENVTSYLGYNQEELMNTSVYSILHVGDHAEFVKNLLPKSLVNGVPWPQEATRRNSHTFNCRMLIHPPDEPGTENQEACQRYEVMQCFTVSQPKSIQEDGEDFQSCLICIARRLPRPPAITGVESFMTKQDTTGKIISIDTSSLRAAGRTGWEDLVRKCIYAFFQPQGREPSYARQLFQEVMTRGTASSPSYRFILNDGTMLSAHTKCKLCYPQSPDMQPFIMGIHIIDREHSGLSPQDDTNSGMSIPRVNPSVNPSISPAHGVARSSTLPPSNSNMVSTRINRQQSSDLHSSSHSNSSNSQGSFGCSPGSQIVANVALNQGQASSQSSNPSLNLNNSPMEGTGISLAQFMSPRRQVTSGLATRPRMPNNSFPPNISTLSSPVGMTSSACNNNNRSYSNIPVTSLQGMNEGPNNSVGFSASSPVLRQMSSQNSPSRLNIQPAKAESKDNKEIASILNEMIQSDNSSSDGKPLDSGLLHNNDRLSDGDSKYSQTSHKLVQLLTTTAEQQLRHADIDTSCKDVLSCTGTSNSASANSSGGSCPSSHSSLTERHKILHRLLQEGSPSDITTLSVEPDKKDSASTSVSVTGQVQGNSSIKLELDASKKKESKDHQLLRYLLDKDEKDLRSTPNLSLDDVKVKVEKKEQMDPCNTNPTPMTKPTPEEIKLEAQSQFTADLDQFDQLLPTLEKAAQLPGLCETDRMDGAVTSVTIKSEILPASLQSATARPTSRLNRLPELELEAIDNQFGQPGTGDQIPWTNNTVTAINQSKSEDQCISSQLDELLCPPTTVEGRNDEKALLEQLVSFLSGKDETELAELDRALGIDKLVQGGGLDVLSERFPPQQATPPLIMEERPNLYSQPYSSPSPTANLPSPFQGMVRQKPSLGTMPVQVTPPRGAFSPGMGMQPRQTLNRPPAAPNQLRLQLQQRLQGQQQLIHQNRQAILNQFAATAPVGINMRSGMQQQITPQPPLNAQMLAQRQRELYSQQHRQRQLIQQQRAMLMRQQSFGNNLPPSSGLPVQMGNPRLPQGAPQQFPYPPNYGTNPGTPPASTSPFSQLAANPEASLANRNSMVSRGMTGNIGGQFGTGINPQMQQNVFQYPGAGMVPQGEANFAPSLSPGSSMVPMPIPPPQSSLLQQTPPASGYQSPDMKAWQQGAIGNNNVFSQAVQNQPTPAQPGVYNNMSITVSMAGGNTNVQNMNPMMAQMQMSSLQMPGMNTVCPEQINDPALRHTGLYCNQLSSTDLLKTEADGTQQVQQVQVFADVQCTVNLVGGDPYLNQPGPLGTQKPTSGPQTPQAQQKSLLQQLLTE
A short description of assay [4]: repression of VP16-driven luciferase reporter – cell-based, luminescence, high throughput, counter-screen for SRC1 inhibitor project (AID 588824; in the data active means inhibition above about 25%). To be noted: cell-based VP16 transactivation luciferase luminescence; at 3.6 µM; active compounds read high.
The nature of assay [5]: StAR promoter reporter inhibitors, counter-screen for LRH-1 inverse agonist project, cell-based, luminescence, high throughput (AID 651611; in the data active means inhibition above about 28%). The note with it: StAR promoter luciferase reporter counterscreen, at 3.6 µM, active compounds read high.
In assay [6] the target is Nuclear receptor subfamily 5 group A member 2 (Homo sapiens) (UniProt O00482). Briefly: NR5A2 activity suppression in reporter cells – cell-based, luminescence, confirmation (AID 651613; in the data active means inhibition above about 42%;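 further: HEK293T cells co-transfected with LRH-1 and StAR promoter luciferase reporter; 0% = vehicle wells and 100% = parental cells lacking receptor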). To be noted: cell-based LRH-1 luciferase reporter, inverse agonism; at 3.6 µM; active compounds read high.
Assay [7] concerns the target Steroidogenic factor 1 (Homo sapiens) (UniProt Q13285). The experiment in a line: inverse agonism at SF1 nuclear receptor – cell-based, luminescence, high throughput, counter-screen for LRH-1 inverse agonist project (AID 651614; in the data active means inhibition above about 44%;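 further: cells cotransfected with StAR promoter reporter and SF1 expression vector; 0% = vehicle on cells with receptor and 100% = vehicle on cells lacking receptor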). To be noted: cell-based SF1 luciferase reporter, at 3.6 µM, active compounds read high. In general terms: The purpose of a counterscreen is to sort out artefacts and off-target activity.

Assay [8] is described as follows: compounds suppressing VP16-driven luciferase signal – cell-based, luminescence, high throughput, counter-screen for LRH-1 inverse agonist project (AID 651615; in the data active means inhibition above about 33%). The note with it: Gal4-VP16 luciferase reporter cells, at 3.6 µM, active compounds read high.
The test system of assay [9] is transactivating tegument protein VP16 (Human herpesvirus 1). The experiment in a line: compounds suppressing VP16-driven luciferase signal – cell-based, luminescence, single concentration, counter-screen for SRC2 inhibitor project (AID 652007; in the data active means inhibition above about 36%). The note with it: cell-based VP16 transactivation luciferase reporter, at 8.9 µM, active compounds read high.
Assay [10] concerns the target Nuclear receptor coactivator 2 (Homo sapiens) (UniProt Q15596). Briefly: inhibition of GAL4-SRC2 driven luciferase expression – cell-based, luminescence, HEK293, triplicate, confirmation (AID 652008;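 active means mean inhibition above 46.5%, the solvent-only control mean plus 3 SD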;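 further: 0% = DMSO-treated cells and 100% = Gossypol at 36 µM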). To be noted: HEK293 GAL4-SRC2 luciferase reporter, at 8.9 µM, active compounds read high.

Nuclear receptor coactivator 2 (Homo sapiens), sequence (Q15596 whole entry, looked up, the tested form may be a part): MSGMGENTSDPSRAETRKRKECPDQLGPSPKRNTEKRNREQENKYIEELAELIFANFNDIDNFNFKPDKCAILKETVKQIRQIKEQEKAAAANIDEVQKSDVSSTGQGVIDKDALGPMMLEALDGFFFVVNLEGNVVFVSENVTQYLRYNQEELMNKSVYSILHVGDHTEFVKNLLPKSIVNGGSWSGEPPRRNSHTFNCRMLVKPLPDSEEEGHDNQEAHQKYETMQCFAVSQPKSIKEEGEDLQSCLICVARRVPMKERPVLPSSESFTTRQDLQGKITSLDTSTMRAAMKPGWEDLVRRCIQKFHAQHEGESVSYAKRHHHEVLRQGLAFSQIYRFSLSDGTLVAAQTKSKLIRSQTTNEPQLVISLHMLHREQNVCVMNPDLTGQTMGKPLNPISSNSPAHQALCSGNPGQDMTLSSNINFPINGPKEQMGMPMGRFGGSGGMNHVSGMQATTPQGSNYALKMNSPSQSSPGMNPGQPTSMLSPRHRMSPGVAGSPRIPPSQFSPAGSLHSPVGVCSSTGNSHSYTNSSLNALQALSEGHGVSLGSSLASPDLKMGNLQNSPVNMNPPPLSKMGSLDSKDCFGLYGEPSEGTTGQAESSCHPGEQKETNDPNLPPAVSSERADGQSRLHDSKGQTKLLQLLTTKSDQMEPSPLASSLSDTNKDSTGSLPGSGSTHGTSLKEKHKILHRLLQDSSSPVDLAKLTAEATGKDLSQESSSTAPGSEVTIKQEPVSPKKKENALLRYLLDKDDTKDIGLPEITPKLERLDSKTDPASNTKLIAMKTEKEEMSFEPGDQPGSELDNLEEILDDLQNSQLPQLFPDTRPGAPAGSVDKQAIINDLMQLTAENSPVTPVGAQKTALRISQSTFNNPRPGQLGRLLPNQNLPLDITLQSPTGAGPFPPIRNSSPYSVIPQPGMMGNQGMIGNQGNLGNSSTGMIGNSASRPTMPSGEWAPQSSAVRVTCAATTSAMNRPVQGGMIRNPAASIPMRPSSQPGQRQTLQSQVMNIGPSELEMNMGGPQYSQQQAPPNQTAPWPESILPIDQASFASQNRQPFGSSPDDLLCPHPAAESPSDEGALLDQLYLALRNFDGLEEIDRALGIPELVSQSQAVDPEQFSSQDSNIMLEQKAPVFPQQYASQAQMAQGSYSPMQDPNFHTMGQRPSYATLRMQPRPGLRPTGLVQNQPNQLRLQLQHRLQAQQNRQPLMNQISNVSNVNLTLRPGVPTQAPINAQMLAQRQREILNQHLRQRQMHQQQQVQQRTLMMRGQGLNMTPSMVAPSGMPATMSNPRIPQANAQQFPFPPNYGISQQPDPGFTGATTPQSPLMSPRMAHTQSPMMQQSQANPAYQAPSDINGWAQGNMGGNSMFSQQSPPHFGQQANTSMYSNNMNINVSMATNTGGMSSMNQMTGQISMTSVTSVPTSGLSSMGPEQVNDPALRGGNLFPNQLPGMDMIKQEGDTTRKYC
Steroidogenic factor 1 (Homo sapiens), sequence (Q13285 whole entry, looked up): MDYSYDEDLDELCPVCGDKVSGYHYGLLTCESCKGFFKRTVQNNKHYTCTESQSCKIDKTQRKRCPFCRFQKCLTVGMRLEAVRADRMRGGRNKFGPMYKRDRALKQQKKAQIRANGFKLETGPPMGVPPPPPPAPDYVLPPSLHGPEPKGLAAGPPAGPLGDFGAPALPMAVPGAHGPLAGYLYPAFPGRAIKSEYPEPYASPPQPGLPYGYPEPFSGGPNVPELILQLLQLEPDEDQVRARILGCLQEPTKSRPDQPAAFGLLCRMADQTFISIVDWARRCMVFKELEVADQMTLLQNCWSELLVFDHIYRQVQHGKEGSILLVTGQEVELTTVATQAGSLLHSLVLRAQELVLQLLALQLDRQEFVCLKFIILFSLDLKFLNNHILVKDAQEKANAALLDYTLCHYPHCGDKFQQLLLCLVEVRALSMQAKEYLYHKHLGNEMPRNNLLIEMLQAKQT

Usually inhibition stands for the drop in the measured response relative to a control, in per cent. As for `COc1cccc2c1C(=O)c1c(O)c3c(c(O)c1C2=O)CC(O)(C(C)=O)CC3OC1CC(N(C)C)C(O)C(C)O1` (stereo not given), the inhibition in assay [1] is 94.2% (active); in assay [2], 95.8% (active); in assay [3], 73.9% (active); in assay [4] it was 95.3% (active); in assay [5] it was 80% (active); in assay [6] it was 104% (active). Moreover, the inhibition in assay [7] is 94.5% (active); in assay [8] it was 96.3% (active); in assay [9], 29.4%; in [10], 45.5%.
Take `O=C(OC(c1ccccc1)c1nccc2ccccc12)c1ccccc1` (stereo not given): the inhibition in assay [1] is 57.4% (active); in assay [2], 42.8% (active); in assay [3] it was 26.3%; in assay [4] it was 21.7%; in assay [5], 43.4% (active); in assay [6], -16.8%. Besides, the inhibition is 45.4% (active) in [7], -4.96% in assay [8], 30.1% in assay [9] and 67.6% (active) in assay [10].
In the case of `Cc1ccc(N(Cc2cc(=O)[nH]c3ccccc23)C(=O)CCl)c(C)c1`, the inhibition was 55.3% (active) in assay [1]; 34.3% (active) in assay [2]; 34.3% in [3]; 24.6% in assay [4]; 37.3% (active) in assay [5]; 72.4% (active) in [6]. Also, the inhibition in [7] is 75.5% (active); in assay [8], 46% (active); in [9] it was 44.4% (active); in assay [10], 60% (active).
As for `CCN(CC)c1ccc(C(=C2C=CC(=[N+](CC)CC)C=C2)c2ccccc2)cc1`, the inhibition in assay [1] is 95.5% (active); in assay [2], 95.9% (active); in assay [3] it was -95%; in assay [4], 94.3% (active); in assay [5] it was 97.7% (active); in [6], 109% (active). Further, the inhibition in assay [7] was 99.1% (active); in assay [8], 98.7% (active); in [9] it was 98.3% (active); in assay [10], 99.5% (active).
Consider `CC(C)(C)C(=O)/C(=C/c1ccc(Cl)cc1)n1cncn1`, for which the inhibition was 73.4% (active) in assay [1]; 64.5% (active) in [2]; 40.2% in assay [3]; 59.1% (active) in assay [4]; 78.4% (active) in assay [5]; 70.4% (active) in [6]. The inhibition was 77% (active) in assay [7], 78.9% (active) in assay [8], 51.1% (active) in [9] and 79.7% (active) in [10].
For the compound `Nc1ncnc2c(C3OC(CO)C(O)C3O)scc12` (stereo not given), the inhibition is 90.7% (active) in assay [1]; 95.1% (active) in assay [2]; 78.5% (active) in assay [3]; 94.9% (active) in assay [4]; 89.2% (active) in assay [5]; 107% (active) in [6]. Moreover, the inhibition in assay [7] was 96.5% (active); in assay [8] it was 92.9% (active); in assay [9], 62.8% (active); in [10] it was 57.2% (active).
`COc1ccc2cc3c(N)nn(C(=O)c4ccccc4[N+](=O)[O-])c3nc2c1`: the inhibition in assay [1] is 76.5% (active); in assay [2] it was 59.9% (active); in assay [3], 64.8% (active); in assay [4], 61.3% (active); in assay [5], 44.6% (active); in [6], 67.5% (active). Further, the inhibition in assay [7] is 46.9% (active); in [8], 78% (active); in assay [9], 3.64%; in assay [10], 46.6% (active).
For the compound `O=C(CN1C(=O)c2ccccc2S1(=O)=O)c1ccc2c(c1)OCCO2`, the inhibition was 87.8% (active) in assay [1]; 89.7% (active) in [2]; 64% (active) in assay [3]; 84.8% (active) in assay [4]; 85.1% (active) in assay [5]; 86.3% (active) in assay [6]. Further, the inhibition in assay [7] is 84.5% (active); in assay [8], 84.4% (active); in [9], 91.4% (active); in assay [10], 95.2% (active).
As to `Oc1ccc(CCNc2ncnc3ccc(Cl)cc23)cc1`, the inhibition is 64.9% (active) in [1]; 61.6% (active) in assay [2]; 60.8% (active) in assay [3]; 62% (active) in assay [4]; 43.6% (active) in [5]; 70.5% (active) in assay [6]. The inhibition in assay [7] is 68.7% (active); in assay [8], 78.6% (active); in [9] it was 26.7%; in assay [10], 65.6% (active).
On to `OCC1OC(n2ccc3c2ncn2ncnc32)C(O)C1O` (stereo not given), for which the inhibition in assay [1] is 64.6% (active); in assay [2] it was 44.2% (active); in assay [3] it was 55.1% (active); in assay [4] it was 38.2% (active); in [5], 52.8% (active); in assay [6] it was 49.2% (active). The inhibition in assay [7] was 38.8%; in assay [8], 60.2% (active); in assay [9], 12.2%; in assay [10], 46.4%.
`c1csc(CNc2ccc3c(c2)OCCO3)c1`: the inhibition was 23.3% in assay [1]; -33.9% in assay [2]; -25.5% in assay [3]; -34.9% in assay [4]; -19.7% in [5]; -77.1% in assay [6]. Besides, the inhibition in [7] is -20.9%; in assay [8], -49.8%; in [9], 60.7% (active); in assay [10], 47.1% (active).
Consider `COc1cc(C(=O)/C=C/c2cccnc2)c([N+](=O)[O-])cc1OC`, for which the inhibition in assay [1] was 33.2%; in assay [2] it was 45.3% (active); in [3], 29.4%; in assay [4] it was 48.8% (active); in assay [5], 59.3% (active); in [6], 59.1% (active). Moreover, the inhibition in assay [7] was 56.7% (active); in [8], 68.5% (active); in assay [9], 18.2%; in assay [10], 45.8%.
For `O=S(=O)(c1ccc(NC(=S)NCc2cccnc2)cc1)N1CCCCC1`, the inhibition in assay [1] was 91% (active); in [2] it was 72.3% (active); in assay [3], 77.6% (active); in assay [4], 65.2% (active); in assay [5], 90.8% (active); in assay [6], 102% (active). In addition, the inhibition was 96.3% (active) in assay [7], 88.6% (active) in assay [8], 12.3% in [9] and 50.2% (active) in [10].
On to `NCC(=O)Nc1ccc(Cl)cc1C(=O)c1ccc[nH]1`, for which the inhibition in assay [1] was 66.1% (active); in [2] it was 45.8% (active); in [3], 47% (active); in [4], 39.9% (active); in assay [5], 49.4% (active); in assay [6], 55.3% (active). The inhibition in assay [7] was 62.3% (active); in [8] it was 39.2% (active); in assay [9] it was 21.2%; in assay [10] it was 43.5%.
Regarding `O=C(CCl)N(c1ccccc1)C1CCS(=O)(=O)C1` (stereo not given), the inhibition in [1] is 55.4% (active); in assay [2] it was 18%; in [3], 22.3%; in assay [4], 14%; in assay [5], 50.6% (active); in [6], 71.3% (active). In addition, the inhibition is 65.1% (active) in assay [7], 16.8% in assay [8], 40.7% (active) in [9] and 57.2% (active) in [10].
